PubChem BioAssay AID504327 (National Center for Advancing Translational Sciences (NCATS), 2011)
Several values for one entry are separate records, joined by “and”; a condition that tells them apart may be missing. Identical values can stand only once. Hit rate of the full screen: of about 390,000 compounds, about 820 (0.21%) were called active. Inconclusive results (about 3%) are left out. The call rests on the fitted dose curve; in most records, active means well fitted inhibition curve with a large enough effect; inconclusive means small, poorly fitted or top-dose-only effect, or another doubt; inactive means no such curve, though single readings can be large or run the other way. What follows is part of a selection rich in actives, with near analogues and random picks from the rest. Where a structure was tested more than once in an assay, its records may differ in their call.

Biological target: Histone acetyltransferase KAT2A (Homo sapiens) (UniProt Q92830)
Experiment: qHTS Assay for Inhibitors of GCN5L2
Settings: GCN5L2 HAT assay, ThioGlo1 CoA-SH fluorescence; series mostly up to 58.9 µM; activity change, negative = inhibition: at the top concentration
Method in brief: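 Titration-based screen in which CoA formation is detected via maleimide probe ThioGlo1 (50uM) turning fluorescent on thiol reaction; substrates H3(1-25) 75uM and acetyl-CoA 70uM, GCN5L2 20nM, 20 min incubation at room temperature.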
On the % scale 0 is the no-effect control and ±100 the full control effect; potency means the concentration at half of the fitted maximal effect.

Chain of Histone acetyltransferase KAT2A (Homo sapiens) (Q92830 whole entry, looked up): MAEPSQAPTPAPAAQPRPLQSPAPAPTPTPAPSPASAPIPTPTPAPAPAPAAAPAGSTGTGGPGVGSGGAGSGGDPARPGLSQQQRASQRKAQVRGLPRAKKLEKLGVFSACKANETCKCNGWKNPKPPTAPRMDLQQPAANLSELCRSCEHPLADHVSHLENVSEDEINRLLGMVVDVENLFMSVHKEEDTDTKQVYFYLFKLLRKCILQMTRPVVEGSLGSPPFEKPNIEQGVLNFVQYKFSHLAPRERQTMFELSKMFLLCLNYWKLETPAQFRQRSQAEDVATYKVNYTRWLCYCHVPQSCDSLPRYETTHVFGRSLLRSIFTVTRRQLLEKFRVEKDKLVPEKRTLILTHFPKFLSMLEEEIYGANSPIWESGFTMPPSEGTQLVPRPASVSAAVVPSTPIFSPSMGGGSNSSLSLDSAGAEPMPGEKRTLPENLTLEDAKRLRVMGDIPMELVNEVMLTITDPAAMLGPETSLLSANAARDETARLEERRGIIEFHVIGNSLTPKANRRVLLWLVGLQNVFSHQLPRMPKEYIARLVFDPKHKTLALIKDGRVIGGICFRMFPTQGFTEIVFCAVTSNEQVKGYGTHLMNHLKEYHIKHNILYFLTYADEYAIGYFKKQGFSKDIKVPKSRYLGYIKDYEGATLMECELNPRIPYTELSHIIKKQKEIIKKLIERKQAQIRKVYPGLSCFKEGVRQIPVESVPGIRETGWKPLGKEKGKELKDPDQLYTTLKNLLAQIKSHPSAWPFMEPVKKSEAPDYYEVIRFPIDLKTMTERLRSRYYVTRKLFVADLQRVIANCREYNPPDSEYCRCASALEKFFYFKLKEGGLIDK

Molecule	activity change, negative = inhibition	Potency
CCOC(=O)Cn1c(=O)sc2cccc(Cl)c21	0.871% (inactive)	–
O=C(c1cc(C(F)(F)F)cc(C(F)(F)F)c1)N1CCC2(CCCN(c3ccccn3)C2)CC1	-12.1% (inactive)	–
C=CC(=O)c1ccc2ccccc2c1	-23.4% (inactive)	–
COCCNc1ncnc2ccc(-c3cccnc3)cc12	-18.5% (inactive)	–
CC1=C(/C=C/C(C)=C/C=C/C(C)=C/C=C/C=C(C)/C=C/C=C(C)/C=C/C(=O)[C@]2(C)C[C@@H](O)CC2(C)C)C(C)(C)C[C@H](O)C1	-12.7% (inactive)	–
O=C(Nc1cccc(C(F)(F)F)c1)c1ccc(N2CCNCC2)c([N+](=O)[O-])c1	-2.11% (inactive)	–
Cc1ccccc1NC(=O)c1cnn(-c2ccccc2)c1NC(=O)c1ccco1	-1.21% (inactive)	–
CC(O)[C@@H](N)C(=O)O (stereo partly drawn)	-8.25% (inactive)	–
Fc1ccc(Cl)cc1-c1nc(Nc2ccncc2)c2nccnc2n1	-19.4% (inactive)	–
CC[C@H](C)[C@H](NC(=O)[C@@H](N)CCC(=O)O)C(=O)N[C@@H](CC(C)C)C(=O)N[C@@H](CC(=O)O)C(=O)N[C@H](C(=O)N1CCC[C@H]1C(=O)N[C@@H](CO)C(=O)N[C@H](C(=O)O)[C@@H](C)O)C(C)C	21.2% (inactive)	–
O=c1cc(-c2ccc(O)cc2)oc2c([C@@H]3O[C@H](CO)[C@@H](O)[C@H](O)[C@H]3O)c(O)cc(O)c12	–	inactive
CC1O[C@@H](Oc2c(-c3ccc(O)c(O)c3)oc3cc(O)cc(O)c3c2=O)C(O)C(O)C1O (stereo partly drawn)	10.8% (inactive)	–
FC(F)(F)Oc1ccc(-c2cn3cccnc3n2)cc1	-8.87% (inactive)	–
Nc1nc2c(ncn2[C@@H]2O[C@H](COP(=O)(O)OP(=O)(O)OP(=O)(O)O)[C@@H](O)C2O)c(=O)[nH]1 (stereo partly drawn)	-12.8% (inactive)	–
NC(=O)c1sc(-c2ccsc2)cc1N	-5.86% (inactive)	–
O=C(Oc1cc(OC(=O)c2ccccc2)c2c(c1)OC(c1ccc(OC(=O)c3ccccc3)c(OC(=O)c3ccccc3)c1)[C@@H](OC(=O)c1ccccc1)C2)c1ccccc1 (stereo partly drawn)	–	inactive
CCNc1ncc2nc(CCc3ccccc3)c(=O)n(-c3ccc(OC)cc3)c2n1	2.19% (inactive)	–
COc1ccc(N2CCN(S(=O)(=O)c3ccc(-c4coc(C)n4)cc3)CC2)cc1	-1.94% (inactive)	–
FCOC(C(F)(F)F)C(F)(F)F	5.6% (inactive)	–
Nc1nc2[nH]c(=O)c(=O)[nH]c2c(=O)[nH]1	3.18% (inactive)	–
CC(C)=CCN1CCC2(CCc3ccccc32)CC1	4.12% (inactive)	–
CCN(c1ccccc1)S(=O)(=O)c1cc(C(=O)NCc2ccccn2)ccc1C	-1.59% (inactive)	–
COc1ccc(CNc2ncncc2-c2ccccc2C)c(OC)c1	-21.1% (inactive)	–
CC1OC(OCC2OC(Oc3c(-c4ccc(O)c(O)c4)oc4cc(O)cc(O)c4c3=O)C(O)C(O)C2O)[C@@H](O)C(O)C1O (stereo partly drawn)	-15.9% (inactive)	–
Nc1ncnc2c1c(I)cn2[C@@H]1C[C@H](N)[C@@H](O)[C@H]1O	-11.2% (inactive)	–
Cc1c(C)n(Cc2ccc(Cl)cc2)c2ccc(C(=O)N3CCN(c4ccccc4F)CC3)cc12	3.04% (inactive)	–

Molecule	activity change, negative = inhibition	Potency
Cc1ccc(C)n1C(Cc1ccccc1)C(=O)O (stereo not drawn)	–	22.4 µM (active)
Cc1ccccc1-c1ccc(C(=O)O)s1	-15.4% [at 135 µM] (inactive)	–
COc1ccc(S(=O)(=O)N2CCN(c3ccc(F)cc3)CC2)cc1-c1noc(C)n1	-5.52% (inactive)	–
C=C1C(=O)C23C(O)C1CCC2[C@]12COC3(O)C(O)C1C(C)(C)CC[C@H]2O (stereo partly drawn)	-7.65% (inactive)	–
O=C(c1csnn1)N1CCC[C@@]2(CCN(c3cccc(-c4ccccc4)c3)C2)C1	-17.1% (inactive)	–
CCCCCCCCCCCC(=O)O	-5.79% (inactive)	–
O=C(c1ccc(S(=O)(=O)N2CCCC2)cc1)N1CCN(c2ccccc2F)CC1	–	inactive
CC(C)C1=CC2=CC[C@@H]3[C@](C)(CO)CCC[C@]3(C)C2CC1 (stereo partly drawn)	-17.6% (inactive)	–
FC(F)(F)C1CCCN(c2nsc3ccccc23)C1 (stereo not drawn)	–	2.82 µM (active)
O=c1[nH]c2ccccc2n2c(-c3ccccc3)nnc12	–	22.4 µM (active)
CCC(CCC(C)C1CCC2C3CC=C4CC(O)CC[C@@]4(C)C3CC[C@@]12C)C(C)C (stereo partly drawn)	2.86% (inactive)	–
Cc1cccc(CNc2cc(-c3ccccc3Cl)ncn2)c1	-15.1% (inactive)	–
COc1ccc2[nH]cc(CCNc3nc(-c4cccc(NS(C)(=O)=O)c4)nc4ccccc34)c2c1	-9.04% (inactive)	–
CC(C)(O)CCC(O)[C@@](C)(O)C1CC[C@]2(O)C3=CC(=O)C4CC(O)C(O)C[C@]4(C)C3CC[C@]12C (stereo partly drawn)	2.5% (inactive)	–
CC(C)[C@H]1CC[C@@H](C)C[C@H]1O	5.9% [at 0.501 µM] (inactive)	–
OCC(CO)NC1C[C@](O)(CO)[C@@H](O)[C@H](O)[C@H]1O (stereo partly drawn)	8.63% (inactive)	–
COc1ccc(C(=O)N2CCC3(CCCN(C(c4ccccc4)c4ccccc4)C3)CC2)cc1	-8.68% (inactive)	–
CC1=C/C(=N\OS(=O)(=O)c2ccccc2)C=CC1=O	–	14.1 µM (active)
Nc1nc2c(nc(Cl)n2C2OC(CO)C(O)C2O)c(=O)[nH]1 (stereo not drawn)	-3.22% (inactive)	–
O=C(Cc1ccc(S(=O)(=O)N2CCOCC2)s1)N1CCN(c2ccc(C(F)(F)F)cc2[N+](=O)[O-])CC1	-13.7% (inactive)	–
O=C(c1cc(C(F)(F)F)cc(C(F)(F)F)c1)N1CCC[C@@]2(CCN(c3ccccn3)C2)C1	-8.29% (inactive)	–
CN1CCN(c2ncc3nc(-c4ccc(Cl)cc4)c(=O)n(-c4ccccc4)c3n2)CC1	-9.91% (inactive)	–
Cc1ccc(C2C(C#N)C(C#N)N3CCCN23)cc1 (stereo not drawn)	–	22.4 µM (active)
CCCCC/C=C\CC1OC1CCCCCCCC(=O)O (stereo not drawn)	13.4% (inactive)	–
CC(C)C(NS(=O)(=O)c1ccc(-c2ccc(Br)cc2)cc1)C(=O)O (stereo not drawn)	0% (inactive)	–
H-EHIPA-OH	18.8% (inactive)	–

Molecule	activity change, negative = inhibition	Potency
COc1ccc2[nH]cc(CCNc3ncnc4ccc(-c5ccc(C(=O)N(C)C)cc5)cc34)c2c1	-4.79% (inactive)	–
Oc1ccc(-c2c(-c3ccccc3)nn3c(C(F)(F)F)cc(C(F)(F)F)nc23)cc1	2.29% (inactive)	–
COc1ccc(NC(=O)COCc2cc(-c3ccco3)on2)cc1	-2.39% (inactive)	–
CC(C)(C)C(=O)Nc1ccc(-c2cn3cccnc3n2)cc1	-29.9% (inactive)	–
NCCCNCCCCN(CCCN)/[N+]([O-])=N/O	-12.4% (inactive)	–
O=C(c1ccco1)N1CCC[C@@]2(CCN(c3ccccc3)C2)C1	-8.32% (inactive)	–
O=c1c(-c2cc(F)cc(F)c2)nc2cnc(Oc3ccccc3)nc2n1C[C@H]1CCCO1	-28.4% (inactive)	–
Cn1cc(-c2nc3cnc(N4CCNCC4)nc3n(CCc3ccccc3)c2=O)c2ccccc21	-14.4% (inactive)	–
CCCCCCCCCc1ccc(OCCOCCOCCOCCOCCOCCOCCOCCOCCO)cc1	27.3% (inactive)	–
CCOCCOC(=O)C(C)Oc1ccc(Oc2ncc(C(F)(F)F)cc2Cl)cc1 (stereo not drawn)	0% (inactive)	–
CCOC(=O)c1sc(=S)n2c1[nH]c(=O)c1ccc(C(=O)OC)cc12	–	35.5 µM (active)
COCCn1c(=O)c(-c2cccs2)nc2cncnc21	-22.2% (inactive)	–
C#CCCCCCCCCCCCCCCCC(=O)O	–	inactive and 11.2 µM (active)
COc1ccccc1-c1nc(NCc2cccs2)c2ccccc2n1	-21.4% (inactive)	–
Cc1cnc(CNc2cc(-c3c(C)noc3C)ncn2)cn1	-10.5% (inactive)	–
O=C(c1cccnc1)N(c1cc2sc(=O)oc2c2ccccc12)S(=O)(=O)c1ccccc1	–	31.6 µM (active)
O=C(/C=C/c1cccc(F)c1)NC1CC1	-6.39% (inactive)	–
CS(=O)(=O)N1CCC2(CC1)CN(Cc1ccccc1)C2	-8.7% (inactive)	–
CCOc1ccc(NC(=O)c2ncoc2-c2ccco2)cc1	-0.384% (inactive)	–
COCCn1c(=O)c(-c2ccccc2)nc2cnc(N3CCOCC3)nc21	-22.9% (inactive)	–
O=P(O)(O)C(O)c1ccc2ccccc2c1 (stereo not drawn)	9.85% (inactive)	–
Cc1cn([C@H]2CC(F)[C@@H](CO)O2)c(=O)[nH]c1=O (stereo partly drawn)	-0.475% (inactive)	–
O=c1c(CCc2ccccc2)nc2cncnc2n1C1CC1	0.326% (inactive)	–
CC(=O)OCC(=O)[C@@]1(O)CCC2C3CCC4=CC(=O)CC[C@]4(C)C3C(=O)C[C@]21C (stereo partly drawn)	22% (inactive)	–
Cc1ccc(CC2(O)CCN(CCOc3ccc(O)cc3)CC2)cc1	-13.7% (inactive)	–
Oc1ccc2c(c1)OCC1c3cc4c(cc3OC21)OCO4 (stereo not drawn)	4.11% (inactive)	–

Molecule	activity change, negative = inhibition	Potency
COc1ccc(CNc2ncnc3ccc(-c4cccnc4)cc23)c(OC)c1	-12.1% (inactive)	–
OCCN1CCN(CC/C=C2\c3ccccc3Sc3ccc(C(F)(F)F)cc32)CC1	4.51% [at 21.4 µM] (inactive)	–
C[C@]12CC[C@@H]3C(=CCc4cc(O)ccc43)[C@@H]1CCC2=O	-0.875% [at 21.4 µM] (inactive)	–
CC(=O)N(c1ccc2oc(=O)sc2c1)S(=O)(=O)c1ccc(C)cc1	-8.64% (inactive)	–
N#CCCn1c(=O)c(-c2cc(F)cc(F)c2)nc2cnc(Oc3ccccc3)nc21	-10.8% (inactive)	–
O=C(O)CCCCC(=O)O	58.8% (inactive)	–
Cn1cc(-c2nc3cnc(N4CCNCC4)nc3n(CCC#N)c2=O)c2ccccc21	-38.3% (inactive)	–
CC(C)(O)c1ccccc1CC[C@H](SCC1(CC(=O)O)CC1)c1cccc(/C=C/c2ccc3ccc(Cl)cc3n2)c1	–	20 µM (active)
CC(C)c1ccc(Cn2c(COc3ccccc3)nc3ccccc32)cc1	-16.6% (inactive)	–
O=C(Cc1ccccc1)Nc1c(C(=O)N2CCCCCC2)cnn1-c1ccccc1	-0.211% (inactive)	–
C=CCC1CCC(=O)N2CCCC12 (stereo not drawn)	-15.7% [at 135 µM] (inactive)	–
O=C(NCc1ccccn1)c1ccc2nc(-c3ccco3)c(-c3ccco3)nc2c1	–	11.2 µM (active)
O=c1c(O)c(-c2ccc(O)cc2)oc2ccccc12	-23.8% (inactive)	–
O=c1c(-c2ccc(F)cc2)nc2cnc(N3CCNCC3)nc2n1Cc1cccs1	-23.1% (inactive)	–
CCCCCCCC/C=C\CCCCCCCC(=O)OC[C@H](CO)OC(C)=O	-5.32% (inactive)	–
COc1ccccc1CNc1ncnc2ccc(-c3c(C)noc3C)cc12	-14.3% (inactive)	–
Cc1nc2cnc(N3CCNCC3)nc2n(CCc2ccccc2)c1=O	-21.2% (inactive)	–
COc1ccc(-c2cn3cccnc3n2)cc1	–	31.6 µM (active)
COc1ccc(-c2nc3ccc(C(=O)NCc4ccc(C)cc4)cc3nc2-c2ccc(OC)cc2)cc1	-0.354% (inactive)	–
Cn1cc(-c2nc3cncnc3n(-c3ccccc3)c2=O)c2ccccc21	-4.06% (inactive)	–
C=CCOC(=O)C(=C)C	0% (inactive)	–
CO[C@@]12[C@@H](COC(N)=O)C3=C(C(=O)C(C)=C(N)C3=O)N1C[C@@H]1N[C@@H]12	-20.7% (inactive)	–
C=C(C)C1CC=C(CO)CC1 (stereo not drawn)	0.773% (inactive)	–
Nc1nc2nc(Cl)[nH]c2c(=O)[nH]1	2.74% (inactive)	–
O=C(CN(c1cc(C(F)(F)F)ccc1Cl)S(=O)(=O)c1ccccc1)NCc1cccnc1	-8.69% (inactive)	–
